Drawing on PubChem BioAssay (NCI), this text covers growth for 40 compounds.

Each structure is given as a SMILES string. The panel holds about 83,000 compounds, 20% with a hit somewhere; the sample as a whole holds those more often.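 Treatment: one concentration, 48 hours, 96-well format. Scoring: percent growth, with anything below 10 considered active.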 Values without a mark were called inactive. Activity calls are given as the source filed them.

The test system of this assay is HOP-62 NSCLC. Put plainly: NCI-60 one-dose screen, 48 h (100 = growth as untreated, 0 = no growth, -100 = all killed). Conditions: 10 µM unless noted. Here is the method:
Growth inhibition of the HOP-62 human Non-Small Cell Lung tumor cell line is measured as a screen for anti-cancer activity. Cells are grown in 96 well plates and exposed to the test compound for 48 hours. Compounds are tested at a single concentration, which is 10^-5 M for most compounds. The reported endpoint is percent growth (GI% or GIPRCNT), where numbers from 0 - 100% represent growth inhibition, and numbers from -100% - 0 represent cell death. For example, a value of 40 represents 60% growth inhibition. A value of 0 means no net growth occurred over the course of the experiment. A value of -40 indicates 40% of cells at the beginning of the experiment died by the end of the experiment. A value of -100 means all cells are dead at the end of the experiment.
NCI-60 Human Tumor Cell Lines Screen was performed using the standard one-dose NCI protocol, which is described in more detail at https://dtp.cancer.gov/discovery_development/nci-60/default.htm.
Compounds with GIPRCNT values below 10 were considered active. Activity score was based on GIPRCNT using the following formula: […]
Score is 0 for GIPRCNT values of 100 or above, 50 for GIPRCNT values of 0, and 100 for GIPRCNT values of -100.
In the case of `O=c1ssc(Cl)c1-c1ccccc1`, the growth is 98.1%.
As to `N/C(=N\c1nc2ccccc2s1)NC(=O)Nc1cccc(Cl)c1`, the growth was 36.8%.
As to `O=C1/C(=C/c2ccc(F)cc2)C=C(c2ccccc2)N1CCc1ccccc1`, the growth is -3.68% (active).
Take `Fc1cnc(NC2CC2)nc1-c1cnc2ccc(N3CCOCC3)cn12`: the growth is 9.8% (active).
For the compound `COc1ccc(-c2ccc3c(c2)sc2nc(-c4ccc(F)cc4)cn23)cc1`, the growth is 66.3%.
The result for `CCC1(C2CCCC2)NC(=O)NC1=O` (stereo not given) reads 115%; that for `CCN(CC)S(=O)(=O)c1cccc(-c2ccc3c(NC(=O)C4CC4)n[nH]c3c2)c1`, 18.5% [6.25 µM]; that for `NS(=O)(=O)c1ccc(-n2nc(C(=O)N/N=C\c3ccc(F)cc3)cc2-c2ccc(Cl)cc2)cc1`, 74.1%.
Regarding `COc1cc(Cn2ncc3ccc(NC(=O)c4cc5ccccc5oc4=N)cc32)cc(OC)c1OC`, the growth is 64.9%.
For `O=C(COc1ccc(/C=C2\Oc3ccccc3C2=O)cc1)Nc1nc2ccccc2s1`, the growth was 73.8%.
Consider `NCCCNc1nc2ccccc2c2c(=O)c3cccc(Cl)c3sc12`, for which the growth is 19.3%.
The result for `CC/C=C\C[C@H](O)C/C=C1/C(=O)C=C[C@@H]1C/C=C\CCCC(=O)OC` reads -32% (active).
Then `CN(C)c1ccc(-c2cc(-c3ccc(Nc4nc(Nc5ccc(Cl)cc5)nc(Nc5ccc(Cl)cc5)n4)cc3)no2)cc1`, with 63.6%; and `CN(C)c1ccc(/C=C/C(=O)c2cccc(Nc3nc(Nc4ccccc4)nc(Nc4ccccc4)n3)c2)cc1`, with 86.5%.
As to `O=C(N/N=C/c1ccncc1)c1ccc(C(F)(F)F)nc1Nc1cccc(C(F)(F)F)c1`, the growth is 13.3%.
Then `COc1cccc(-c2nn(-c3ccccc3)cc2-c2ccnc(NCCNC(=O)c3ccccc3)c2)c1`, with 60.7%; and `COc1ccc(NC(=O)CSc2nc(C)c(C(C)=O)n2-c2ccc([N+](=O)[O-])cc2)cc1`, with 95.7%; and `O=C1NC(=Nc2ccc(Cl)cc2)S/C1=C\c1cn(-c2ccccc2)nc1-c1ccccc1`, with 99.6%.
Take `COC(=O)[C@H](CSC)N(C)C(=O)[C@@H]1CSSC[C@@H](NC(=O)c2nc3ccccc3cc2O)C(=O)NCC(=O)N1C`: the growth was 82.2%.
With `CCCCn1c(=O)c2c(nc(NCCc3ccc(O)c(O)c3)n2CCC)n(CCCC)c1=O`, the growth was 96.8%.
Consider `O=c1c2cc(F)ccc2sc2c(NCCN3CCCCC3)nc3ccccc3c12`, for which the growth was 64.4%.
For the compound `COc1ccc2nc(NNC(=O)c3cnccn3)c3cccn3c2c1`, the growth is 7.91% (active).
Then `C[C@]12CC[C@@H]3c4cc(OC(F)F)c(O)cc4CC[C@H]3[C@@H]1CC[C@@H]2OS(N)(=O)=O`, with 43.3%; and `COc1ccc2occ(C3=C(c4c[nH]c5ccccc45)C(=O)N(O)C3=O)c2c1`, with 86.3%; and `CC(C)CCC[C@@H](C)[C@H]1CC[C@H]2[C@@H](Nc3ccc(O)cc3)CCC[C@]12C`, with 108%.
With `CC(C)=C[C@@H]1c2c(c3ccccc3n(C)c2=O)O[C@H]2c3c(c4ccccc4n(C)c3=O)OC(C)(C)[C@@H]12`, the growth was 115%.
Take `CCOc1c(C#N)nnc2c(C#N)c(NC(=O)c3ccccc3)nn12`: the growth was 96.6%.
Then `CC1(C)OC2C(CO[Si](C)(C)C(C)(C)C)OC(n3c(I)c(C#C[Si](C)(C)C)c(=O)[nH]c3=O)C2O1` (stereo not given), with 99.1%.
For `Cc1ccc2nc(NC(=O)CSc3nc(-c4ccccc4)c(C#N)c(=O)n3Cc3ccccc3)sc2c1`, the growth is 77.8%.
The result for `Cc1c(C(=O)NC(Cc2ccccc2)C(O)C(=O)NCc2ccc(F)cc2)[nH]c2ccccc2c1=O` (stereo not given) reads 99.2%; that for `Cc1ccc(Cc2cnc(NC(=O)c3ccc4noc(-c5ccccc5)c4c3)s2)cc1`, 64.8%; that for `Cc1ccc2[nH]c(=O)c3c(c2c1)OC(N)=C(C#N)C31c2cc(Br)ccc2-c2ccc(Br)cc21`, 69%.
As to `Cc1cc(C(=O)c2ccccc2)c(C)c2c1[nH]c1ccc(Cl)cc12`, the growth was 34.3%.
The result for `CN(C)CC1=NC2SC=C(c3ccccc3)C2C(=O)N1CC#N` (stereo not given) reads 102%.
Consider `CCOc1ccccc1-c1cc(-c2cccs2)c(C#N)c(=O)[nH]1`, for which the growth was 81.5%.
On to `COc1nc2c(c(=O)n1C)CN(c1ccccc1)C(=O)CN2C`, for which the growth was 63.6% [100 µM].
In the case of `COC(=O)[C@]12CC[C@@H](C)[C@H](C)[C@@H]1C1=CC[C@@H]3[C@@]4(C)C(C=O)=C[C@@](C)(COC(C)=O)[C@@H]4[C@H](O)C[C@@]3(C)[C@]1(C)CC2`, the growth is 8.74% (active).
On to `N#C/C(=C/C=C/c1cccc(Cl)c1)S(=O)c1ccccc1` (stereo not given), for which the growth is -17.4% (active).
On to `COC(=O)[C@]12CC[C@@H](C)[C@H](C)[C@@H]1C1=CC[C@@H]3[C@@]4(C)C(C=O)=C[C@@](C)(COC(=O)c5ccco5)[C@@H]4C(=O)C[C@@]3(C)[C@]1(C)CC2`, for which the growth was 31.6%.
Take `CS(=O)c1cccc(-c2ccc3nc(N)n(-c4ccc(C(F)(F)F)cc4)c(=O)c3c2)c1` (stereo not given): the growth was 98%.
